Assay outcomes: PubChem BioAssay, National Center for Advancing Translational Sciences (NCATS)
The list is not random: actives were taken first. Their share in the collection is about 0.83%.
Menin-MLL TR inh: menin-MLL binding inhibition, Texas Red mutant peptide | Menin + Texas Red MLL mutant peptide, fluorescence polarization | O00255 | AID 1768 | Potency, µM (top dose mostly 61.6 µM), inactives show top-dose FP activity change, negative = inhibition, usual class: inhibitors | hit rate 0.23% among 270,000; active = well fitted inhibition curve with a large enough effect in the polarisation, with a control signal flat, not every such curve was filed as active; inconclusive = small, poorly fitted or top-dose-only effect, or effect the other way, or a change in a side signal; inactive = no such curve, though single readings can be large or run the other way; the % refers to the polarisation; also: potency is read from the fitted curve at half-maximal effect; % of control where 0% means no effect
Six1-Eya2 blk: blocks human Six1 binding to Eya2; AlphaScreen GST-Six1/His-Eya2 binding, biochemical; hits give low values; activity change, % (concentration not given with the values); hit rate 0.56% among 360,000; also: % is scaled to controls: 0 for no effect and ±100 for the full control effect
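Compounds are tested against tagged Six1 and Eya2 proteins bridged by glutathione donor and nickel acceptor beads; after a one-hour incubation at 37 °C without light, AlphaScreen emission is recorded.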
CtBP-E1A blk: inhibitors of CtBP/E1A interaction; AlphaScreen GST-E1A/His-CtBP binding, 1536-well; hits give low values; activity change, % (concentration not given with the values); hit rate 0.49% among 340,000; AID 651724; also: % is scaled to controls: 0 for no effect and ±100 for the full control effect
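Homogeneous bead-based format: GST-tagged E1A captured on glutathione donor beads, His-tagged CtBP on nickel acceptor beads; compounds precede bead addition by 2 h at 37 °C.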
Menin MLL FP FL: displaces fluorescein MLL peptide from human menin; FP activity change, % at 61.4 µM; Fluorescence polarization, fluorescein-MLL peptide displacement from menin; 290,000 tested, under 10 active; active = well fitted curve in the direction sought with a large enough effect in the polarisation, not every such curve was filed as active; inconclusive = small, poorly fitted or top-dose-only effect, or effect the other way, or a change in a side signal; inactive = no such curve, though single readings can be large or run the other way; the % refers to the polarisation; also: % of control where 0% means no effect
GLS inhibitor: glutaminase GLS (human) inhibition | O94925 | GLS enzymatic activity, qHTS titration | Potency, µM (doses to about 45.5 µM), for the others: top-dose activity change, negative = inhibition, hits mostly inhibitors | hit rate 0.21% among 410,000 | AID 624170; active = well fitted inhibition curve with a large enough effect; inconclusive = small, poorly fitted or top-dose-only effect, or another doubt; inactive = no such curve, though single readings can be large or run the other way; also: potency is read from the fitted curve at half-maximal effect; % is scaled to controls: 0 for no effect and ±100 for the full control effect
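hKGA; 45 mM KH2PO4 pH 8.2 + 0.02% Tween-20; cpd via pin tool; 1 mM Gln soln; GluOx/HRP/Amplex Red; RT 30 min; fluor. t0 & final.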
MLL CXXC-DNA inh: inhibitors of human MLL CXXC domain-DNA interaction; hit rate 0.037% among 290,000; Q03164; Potency, µM (doses to about 115 µM), inactives show top-dose activity change, negative = inhibition, usual class: inhibitors; AID 2662; MLL-CXXC / FITC-HOXA9 DNA fluorescence polarization; active = well fitted inhibition curve with a large enough effect in the polarisation, with a control signal flat, not every such curve was filed as active; inconclusive = small, poorly fitted or top-dose-only effect, or effect the other way, or a change in a side signal; inactive = no such curve, though single readings can be large or run the other way; the % refers to the polarisation; also: potency is read from the fitted curve at half-maximal effect
Target sequence (Q03164 whole entry, looked up, the tested form may be a part): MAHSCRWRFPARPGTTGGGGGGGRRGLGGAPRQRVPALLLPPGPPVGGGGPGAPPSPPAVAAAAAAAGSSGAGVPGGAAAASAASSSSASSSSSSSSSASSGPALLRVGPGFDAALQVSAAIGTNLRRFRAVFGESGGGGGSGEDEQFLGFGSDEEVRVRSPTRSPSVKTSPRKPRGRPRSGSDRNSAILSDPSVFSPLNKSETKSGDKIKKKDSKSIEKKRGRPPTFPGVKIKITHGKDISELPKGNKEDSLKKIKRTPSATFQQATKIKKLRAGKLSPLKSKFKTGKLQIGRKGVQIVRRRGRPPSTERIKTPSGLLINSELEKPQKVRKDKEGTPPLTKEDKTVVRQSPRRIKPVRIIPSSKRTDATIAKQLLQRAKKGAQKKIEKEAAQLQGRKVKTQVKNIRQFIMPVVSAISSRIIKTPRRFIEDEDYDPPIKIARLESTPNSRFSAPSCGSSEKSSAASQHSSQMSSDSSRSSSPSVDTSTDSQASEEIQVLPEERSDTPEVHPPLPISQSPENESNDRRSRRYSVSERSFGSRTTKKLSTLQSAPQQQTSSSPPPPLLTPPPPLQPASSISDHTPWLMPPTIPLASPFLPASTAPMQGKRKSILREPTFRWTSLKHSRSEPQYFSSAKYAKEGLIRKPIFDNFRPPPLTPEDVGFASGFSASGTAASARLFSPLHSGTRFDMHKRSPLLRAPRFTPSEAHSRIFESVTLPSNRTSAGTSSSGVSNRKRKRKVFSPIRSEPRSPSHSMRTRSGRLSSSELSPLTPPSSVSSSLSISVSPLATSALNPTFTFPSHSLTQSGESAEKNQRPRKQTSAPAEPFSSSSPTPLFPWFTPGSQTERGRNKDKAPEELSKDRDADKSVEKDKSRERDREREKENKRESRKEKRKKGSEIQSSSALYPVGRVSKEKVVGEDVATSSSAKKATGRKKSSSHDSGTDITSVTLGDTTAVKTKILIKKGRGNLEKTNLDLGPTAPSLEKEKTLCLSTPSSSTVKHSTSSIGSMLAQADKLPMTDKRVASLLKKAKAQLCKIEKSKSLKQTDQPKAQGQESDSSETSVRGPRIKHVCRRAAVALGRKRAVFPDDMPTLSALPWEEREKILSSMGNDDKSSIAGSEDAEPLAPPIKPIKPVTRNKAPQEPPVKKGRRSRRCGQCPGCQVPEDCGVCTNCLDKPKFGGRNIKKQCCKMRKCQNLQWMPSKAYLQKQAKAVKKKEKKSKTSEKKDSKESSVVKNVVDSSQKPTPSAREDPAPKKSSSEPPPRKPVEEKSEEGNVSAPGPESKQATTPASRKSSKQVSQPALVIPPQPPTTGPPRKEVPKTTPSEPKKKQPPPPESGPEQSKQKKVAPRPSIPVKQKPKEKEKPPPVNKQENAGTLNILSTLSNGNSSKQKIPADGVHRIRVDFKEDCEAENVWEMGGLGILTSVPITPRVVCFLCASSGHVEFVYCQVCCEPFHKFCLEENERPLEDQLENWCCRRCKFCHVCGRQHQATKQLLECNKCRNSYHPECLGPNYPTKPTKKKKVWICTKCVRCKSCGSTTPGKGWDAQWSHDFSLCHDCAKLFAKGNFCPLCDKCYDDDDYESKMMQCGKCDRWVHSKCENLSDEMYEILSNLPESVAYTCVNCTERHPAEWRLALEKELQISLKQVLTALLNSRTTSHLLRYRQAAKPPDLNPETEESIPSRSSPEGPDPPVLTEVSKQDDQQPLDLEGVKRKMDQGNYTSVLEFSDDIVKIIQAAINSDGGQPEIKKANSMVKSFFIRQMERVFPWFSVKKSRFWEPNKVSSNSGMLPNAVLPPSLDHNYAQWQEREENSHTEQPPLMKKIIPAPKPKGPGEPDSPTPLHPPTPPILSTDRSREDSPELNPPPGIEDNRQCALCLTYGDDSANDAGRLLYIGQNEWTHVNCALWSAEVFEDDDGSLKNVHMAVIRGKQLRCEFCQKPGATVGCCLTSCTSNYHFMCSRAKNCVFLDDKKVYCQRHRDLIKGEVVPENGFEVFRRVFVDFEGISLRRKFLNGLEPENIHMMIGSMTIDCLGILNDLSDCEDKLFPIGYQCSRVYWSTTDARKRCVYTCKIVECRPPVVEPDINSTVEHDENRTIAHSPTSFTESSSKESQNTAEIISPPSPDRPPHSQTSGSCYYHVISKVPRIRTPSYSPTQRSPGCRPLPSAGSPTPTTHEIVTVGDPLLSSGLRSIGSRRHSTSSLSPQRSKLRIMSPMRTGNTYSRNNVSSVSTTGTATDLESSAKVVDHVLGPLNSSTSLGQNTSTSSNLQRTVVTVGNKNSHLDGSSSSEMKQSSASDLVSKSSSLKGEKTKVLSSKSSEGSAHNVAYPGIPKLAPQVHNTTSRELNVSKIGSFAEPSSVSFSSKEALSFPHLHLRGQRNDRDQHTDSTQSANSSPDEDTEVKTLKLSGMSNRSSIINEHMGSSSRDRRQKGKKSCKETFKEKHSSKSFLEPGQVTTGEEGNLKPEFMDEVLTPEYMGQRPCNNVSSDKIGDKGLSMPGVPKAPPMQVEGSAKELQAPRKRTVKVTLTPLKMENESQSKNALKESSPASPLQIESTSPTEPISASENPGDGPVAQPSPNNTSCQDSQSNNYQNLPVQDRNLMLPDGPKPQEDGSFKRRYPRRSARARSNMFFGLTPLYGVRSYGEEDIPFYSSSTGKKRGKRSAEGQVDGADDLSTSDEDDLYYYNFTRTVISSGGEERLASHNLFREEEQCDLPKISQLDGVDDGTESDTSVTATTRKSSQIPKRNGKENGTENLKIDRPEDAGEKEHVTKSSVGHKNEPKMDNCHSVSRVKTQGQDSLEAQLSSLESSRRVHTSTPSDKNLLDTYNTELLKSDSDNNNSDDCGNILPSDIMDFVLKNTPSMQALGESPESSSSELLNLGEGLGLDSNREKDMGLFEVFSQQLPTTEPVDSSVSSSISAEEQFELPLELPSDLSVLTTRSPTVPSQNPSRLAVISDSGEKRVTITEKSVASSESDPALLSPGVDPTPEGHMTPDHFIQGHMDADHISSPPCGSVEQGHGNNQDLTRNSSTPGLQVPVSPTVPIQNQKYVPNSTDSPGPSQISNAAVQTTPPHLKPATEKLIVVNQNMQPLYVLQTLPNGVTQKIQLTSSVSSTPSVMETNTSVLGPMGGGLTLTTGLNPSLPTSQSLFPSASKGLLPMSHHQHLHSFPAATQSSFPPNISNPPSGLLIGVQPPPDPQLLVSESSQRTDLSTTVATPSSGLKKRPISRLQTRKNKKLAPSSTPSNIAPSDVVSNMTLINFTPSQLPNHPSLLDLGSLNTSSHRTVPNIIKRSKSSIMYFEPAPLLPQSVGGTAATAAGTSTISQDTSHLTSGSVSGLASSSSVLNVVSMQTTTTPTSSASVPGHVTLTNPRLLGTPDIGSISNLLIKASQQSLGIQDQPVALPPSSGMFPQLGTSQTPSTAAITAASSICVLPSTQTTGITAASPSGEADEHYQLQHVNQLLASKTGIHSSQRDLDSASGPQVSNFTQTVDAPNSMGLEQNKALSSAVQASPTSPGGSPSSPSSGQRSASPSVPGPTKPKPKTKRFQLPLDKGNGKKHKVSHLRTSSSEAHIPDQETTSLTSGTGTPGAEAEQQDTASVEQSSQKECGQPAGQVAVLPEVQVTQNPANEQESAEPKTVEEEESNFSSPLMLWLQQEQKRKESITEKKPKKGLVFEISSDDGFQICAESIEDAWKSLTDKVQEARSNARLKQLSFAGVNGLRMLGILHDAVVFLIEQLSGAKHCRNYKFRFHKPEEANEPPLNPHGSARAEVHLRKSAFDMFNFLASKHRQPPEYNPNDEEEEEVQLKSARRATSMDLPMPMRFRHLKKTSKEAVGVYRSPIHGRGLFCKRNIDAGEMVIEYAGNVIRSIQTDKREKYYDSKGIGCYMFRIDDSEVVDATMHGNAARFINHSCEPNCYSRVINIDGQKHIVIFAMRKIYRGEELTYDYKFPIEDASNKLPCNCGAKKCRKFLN
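Steps: dispense CXXC domain solution (7 uM) → pin compounds or unlabeled HOX-A9 DNA control → 5 min ambient → add FLSN-HOX-A9 solution (50 nM) → spin → 30 min ambient → fluorescence polarization. Tris pH 7.5/NaCl/DTT/BSA buffer.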
* hit, by the source's call; ? = inconclusive; . = not tested or not shown; ! = not confirmed by another sample; [ ] = dose if it differs, or a comment. Rule as the data show it, unless noted: active = activity change below about -65%; inconclusive = mostly about -30% to -63%; inactive = weaker than that.

SMILES	Menin-MLL TR inh	Six1-Eya2 blk	CtBP-E1A blk	Menin MLL FP FL	GLS inhibitor	MLL CXXC-DNA inh
O=C(O)c1cccc(-n2cccc2/C=C/[N+](=O)[O-])c1	.	?	6	?	10µM*	-25%
C/C=C\C(=O)N(CC)c1ccccc1C	-16%[24.8 µM]	.	.	1[24.8 µM]	-1%[20 µM]	-3%[51.4 µM]
O=C1CSC(=S)N1N=C1CCCCCC1	19%	-80*	-10	13	27%	14%
COc1ccc(/C=N/NC(=O)c2ccncc2)cc1Cn1nc([N+](=O)[O-])c(Br)c1C	?	-69*	?	-6	?	6%
COc1ccc2c(C(=S)N(C)CC(=O)O)cccc2c1C(F)(F)F	.	.	.	.	3%	.
O=C(CS(=O)Cc1ccco1)NCC=CCOc1cc(CN2CCCCC2)ccn1 (centres undefined)	-5%	.	.	-2	-5%	4%
O=C(NCc1ccccn1)c1ccc(=O)oc1	0%	-87*	-79*	3	3%	-3%
O=C(CSc1nnc2c3ccccc3c3ccccc3c2n1)Nc1ccccc1	13µM*	.	.	2	.	5%
CCCCCc1cc(=O)oc2c(C(CCN3CCN(c4ccccc4)CC3)c3ccc(N(C)C)cc3)c(OC)cc(OC)c12 (centres undefined)	.	-66*	-28	4	3%	9%
Cc1ccccc1C(=O)NNc1ncnc2c1cnn2C	0%	0	1	0	2%	1%
O=[N+]([O-])c1ccccc1C=NN1CCCCCC1	.	-70*	?	.	1%	.
COc1ccccc1N1CCN(Cc2ccc(OC)c(OC)c2OC)CC1	-3%	0	-9	0	.	7%
O=C(CN1C(=O)NC2(CCCC2)C1=O)N1CCN(c2ccccc2O)CC1	.	3	0	.	3.2µM*	.
O=C(Nc1cccc(-c2nn[nH]n2)c1)c1ccc(Br)s1	.	?	-69*	.	28%	17%
COc1ccc(OC)c(C2=Nn3c(nnc3-c3ccccc3O)SC2)c1	?	.	.	0	.	.
CC(C)C1Nc2ccc(C(=O)O)cc2C2C=CCC21 (centres undefined)	?	?	-11	?	219%	-15%
O=C(Cn1sc2ccccc2c1=O)Nc1ccc(Br)cc1	.	-13	-2	.	7.1µM*	.
Cc1cc(=O)[nH]c2c(N=Nc3ccc(O)cc3)c(N)nn12	?	-77*	.	19	34%	?
O=C(NC(=S)NNC(=O)c1ccccc1O)c1ccccc1	?	-75*	-94*	-4	28%	18%
Cc1nn(C)c(C)c1CN(C)C(=O)C1(C)CC1(Br)Br (centres undefined)	2%	6	3	6	6%	12%
COc1ccc(OC)c(NC2=NC3(CCCCC3)N=C(N)N2)c1	-13%	-84*	-73*	0	1%	0%
CC(=O)c1ccc(NS(=O)(=O)c2cccc(S(=O)(=O)c3ccc(Cl)cc3)c2)cc1	.	.	.	.	-8%	.
CCN1CCC[C@@H]1CNC(=O)c1cc(S(=O)(=O)CC)ccc1OC	.	.	.	.	-3%	.
O=C(NCCCc1nc2ccccc2n1Cc1ccc(Cl)cc1Cl)c1ccco1	.	.	.	.	-11%	.
Oc1c(Br)cc(Cl)cc1C=Nc1ccc(N2CCOCC2)cc1	?	-1	-1	?	13µM*	13%
Cc1cc(C)n2c(NC3CCCC3)c(-c3cc4ccccc4o3)nc2n1	.	3	3	.	22%	.
